Data published in ChEMBL document CHEMBL3433997, “St. Jude Leishmania screening dataset” (2016).

Columns and labels:
Type in all cases: functional
[1] = molecular target: Solute carrier family 2, facilitated glucose transporter member 1 (Homo sapiens) (UniProt P11166); assay: ST_JUDE_LEISH: Cytotoxicity at 2uM final concentration against transgenic Leishmania Mexicana promastigotes LmGLUT1 that are glucose transport deficient and complemented with the human glucose transporter GLUT1. Activity is measured by DNA content using SYBR green in vitro
[2] = molecular target: Hexose transporter 1 (Plasmodium falciparum) (UniProt O97467); assay: ST_JUDE_LEISH: Cytotoxicity at 2uM final concentration against transgenic Leishmania Mexicana promastigotes LmPfHT that are glucose transport deficient and complemented with the Plasmodium falciparum hexose transporter. Activity is measured by DNA content using SYBR green in vitro
[3] = molecular target: Glucose transporter (Leishmania mexicana) (UniProt O61059); assay: ST_JUDE_LEISH: Cytotoxicity at 2uM final concentration against transgenic Leishmania Mexicana promastigotes LmGT2 that are glucose transport deficient and complemented with the L. Mexicana glucose transporter 2. Activity is measured by DNA content using SYBR green in vitro

Chain of Solute carrier family 2, facilitated glucose transporter member 1 (Homo sapiens) (P11166 whole entry): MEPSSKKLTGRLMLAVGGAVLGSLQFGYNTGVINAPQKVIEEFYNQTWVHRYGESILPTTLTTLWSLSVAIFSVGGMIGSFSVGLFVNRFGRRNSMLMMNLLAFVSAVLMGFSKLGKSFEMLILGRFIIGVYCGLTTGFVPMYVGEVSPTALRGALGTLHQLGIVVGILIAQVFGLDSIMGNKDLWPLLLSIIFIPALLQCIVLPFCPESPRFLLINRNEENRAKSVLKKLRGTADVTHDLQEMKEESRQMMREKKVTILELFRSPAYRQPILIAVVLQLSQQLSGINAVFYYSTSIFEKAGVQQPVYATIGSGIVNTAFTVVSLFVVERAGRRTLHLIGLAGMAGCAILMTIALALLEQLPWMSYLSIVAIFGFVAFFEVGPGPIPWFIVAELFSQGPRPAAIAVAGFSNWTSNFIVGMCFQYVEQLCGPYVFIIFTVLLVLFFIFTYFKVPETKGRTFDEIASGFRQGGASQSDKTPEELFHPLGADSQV

Structure (SMILES) | inhibition [1] | inhibition [2] | inhibition [3]
Cc1cc(NCCc2ccccc2)nc(NC(=N)Nc2ccc(Cl)cc2)n1 | 0.08% | 2.1% | -1.21%
Cc1ccc(NC(=O)c2cccc(C#N)c2)cc1-c1ccc(C(=O)Nc2ccncc2)cc1 | 7.71% | 9.75% | 4.44%
OC1CCCN(Cc2cccc(-c3ccc(-c4nc5ccccc5[nH]4)cc3)c2)C1 (stereo unspecified) | 3.91% | 5.45% | -2.43%
CCNC(=O)c1ccc(-n2nc(C)cc2-c2ccccc2)cc1 | 2.66% | 3.31% | -0.67%
COc1ccc(CC(Cc2ccc(OC)cc2)NCC(O)c2cccc(Cl)c2)cc1 (stereo unspecified) | 2.03% | 0.72% | 1.6%
Cc1cccc2nc(-c3ccc(-c4ccc(CNCCc5ccncc5)cc4)cc3)[nH]c12 | 13.2% | 21.1% | 10.1%
CC1CN(Cc2ccc(C#N)cc2)CCN1c1ccc(NC(=O)c2cccs2)cc1 (stereo unspecified) | 8.47% | 8.63% | 8.98%
CN(C)CCc1coc2ccc(C(=O)Nc3ccc(-c4ccc(O)cc4)cc3)cc12 | 4.69% | 4.41% | 2.77%
Cc1c[nH]c2ccc(/C=C/C(=O)NC3CCC(CCN4CCc5ccc(C#N)cc5CC4)CC3)cc12 (stereo unspecified) | 5.06% | 5.55% | 0.32%
CC(C)(C)COC(=O)c1ccc(NC(=O)N[C@@H](Cc2ccc(O)cc2)C(=O)NC2CCN(Cc3ccc(O)cc3)C2)cc1 (stereo partly specified) | -2.22% | -2.38% | -0.79%
COc1ccc2nccc(NC(=O)N3CCC(NCc4cc5ccccc5[nH]4)CC3)c2n1 | 13.2% | 16.9% | 2.89%
NC(=O)c1cccc(C(=O)Nc2cccc(-c3cccc(-c4nc5cc(F)ccc5[nH]4)c3)c2)c1 | -0.39% | 0.68% | -0.72%
